One experiment concerns the target GHSR. In words: pooled miR-30 sensor sort-seq; sequence = guide strand. The note with it: shRNA.
Regarding TAGCGCTCGACGCTCAGCGCTG, the sensor-assay potency score (higher = more potent) is -1.17.
On the same count and under the same terms, in the case of AAGTCTGAACACTGCCACCCGG it was -1.26; in that of TAGAAGAGGACAAAGGACACGA, 0.735.
For TTGAACCCCGGCTCTTCGCTGG, the sensor-assay potency score (higher = more potent) is -0.129.
TTTCACGGTTTGCTTGTGGTTC had a sensor-assay potency score (higher = more potent) of -0.265.
Regarding TTGCAGTACTGGCTGATCTGAG, the sensor-assay potency score (higher = more potent) was -0.301.
Regarding TTGGAAAATAAATATCGCCCTA, the sensor-assay potency score (higher = more potent) was -0.35.
Take TGGAAAATAAATATCGCCCTAC: the sensor-assay potency score (higher = more potent) was -0.395.
The same measure, in the same setting: the same measure for TTGCTTGTGGTTCTGGTCCCTG: -0.711.

The next experiment addresses GINS3. The experiment is described as above. The note with it: shRNA.
In the case of TTTATTTAGCACTAAAATCAAA, the sensor-assay potency score (higher = more potent) was -1.42.
Same read-out and setting: the same measure for TTTCTCTTCTTGTAATTCTGAA: -0.125; for TCTTCTTGTAATTCTGAACGAG: -0.383.
The same measure, in the same setting: in the case of TAGTGAAACTGTACATCTGAAG it was -1.07.
Still for that read-out and setting: the same measure for TTCTATGCAATAATGTTGCAAA: -0.524; for TTCTCTTCTTGTAATTCTGAAC: -1.11.
TTTCTTTCTCAACCTGAGGTTG returned a sensor-assay potency score (higher = more potent) of -0.934.
For TACAAGGTCAACCAGCTCCTAT, the sensor-assay potency score (higher = more potent) is -1.16.
The sequence TAGTGCTTGCTTAACCAGGTTC showed a sensor-assay potency score (higher = more potent) of -0.37.
The same measure, in the same setting: in the case of TTTGTGGCTAGTGAAACTGTAC it was -0.833.
On the same count and under the same terms, the same measure for TTATTTAGGAAGGACTTTGATT: -0.522.
Still for that read-out and setting: the same measure for TTATAAAAACAACAATTCCATC: -1.34.

For the next experiment, the target named is GIPC2. The description is as above. Particulars: shRNA.
Regarding TTAACTTCTTAGCAACATCATA, the sensor-assay potency score (higher = more potent) is -1.57.
On to TTAGGTTCTATTAACTTCATAG, for which the sensor-assay potency score (higher = more potent) was -0.883.
Still for that read-out and setting: the same measure for TATGAAATCTTCTAGTCCTAGT: -0.186; for TTACTTTGTCCTTTCCAGCTTC: -0.236.
Same read-out and setting: in the case of ATACACATGAAATTAAACCAGA it was -0.735; in that of TAACTTCTTAGCAACATCATAG, -1.26.
On to TAAAAGCATAGCCAACACCATT, for which the sensor-assay potency score (higher = more potent) was -1.62.
For ATATGAAATCTTCTAGTCCTAG, the sensor-assay potency score (higher = more potent) was -0.694.
The same measure, in the same setting: the same measure for TAACTGAGTCAATAACACCACC: -0.972; for TTTCTCCTGATGACTTTCCAGC: -1.05.
The same measure, in the same setting: the same measure for TTTATACACATTCACTTCTTTT: -1.24; for TTAACTGAGTCAATAACACCAC: 0.431.

A further experiment concerns the target GIP. The experiment is described as above. The note with it: shRNA.
TAGCATGAGATCCAACAGGCAG registered a sensor-assay potency score (higher = more potent) of -0.668.
Regarding TCACCTTAGCATGAGATCCAAC, the sensor-assay potency score (higher = more potent) was -1.2.
The same measure, in the same setting: in the case of TTGAATCAGCAAGTCCCGCAGC it was -0.492; in that of AATACTGTAGTCACTGATGAAA, -1.63.
On the same count and under the same terms, in the case of TTGGTGAATCTTGTCCATGGCA it was -0.501; in that of TAGTCACTGATGAAAGTCCCTT, -0.346.
On the same count and under the same terms, the same measure for TTTGTCTGATCCAGCAAGCAGG: -1.07.

(Values after the OligoGym collection.)
Further: reference of the scale not given here.
